# Laboratory results as given in PubChem BioAssay (Tox21).
# Inconclusive results are not listed. A number with no mark means an inactive call. Calls of active or inactive are those of the source. Calls follow the shape of the dose curve; as a rule, active = well fitted activation curve with a large enough effect in the repeat runs; inconclusive = weak or mixed curves, or effect the other way; inactive = no such curve, though single readings can be large or run the other way.
# Assay: qHTS assay to identify small molecule agonists of the estrogen related receptor signaling pathway with the pleiotropic PPARgamma coactivator (PGC) from Tox21 10K library (AID 1224842); also: nearly all actives have a fitted effect of over 15% in size
# Details: PGC/ERR reporter cell line, luciferase ONE-Glo, 18 h; series mostly up to 92.4 µM; activation: at the top concentration
# Text: National Center for Advancing Translational Sciences [NCATS] NIH Chemical Genomics Center [NCGC] U.S. Environmental Protection Agency [EPA] National Institutes of Environmental Health Sciences [NIEHS] National Toxicology Program [NTP] Assay overview: Estrogen related receptors (ERRs), the first orphan nuclear receptors discovered, play an important role in the control of cellular energy metabolism. ERRs are required for high-energy production in response to the environmental challenges. The pleiotropic PPARgamma coactivator (PGC) is a major partner of ERR and a key regulator in energy homeostasis. Together they have been implicated in the etiology of metabolic disorders such as Type 2 diabetes and metabolic syndrome. ERR-alpha was also identified as an adverse marker for breast cancer progression; ERR-alpha-positive tumors have a poor prognosis. To screen and to identify environmental compounds that perturb the PGC/ERR signaling pathways could provide valuable information for potential therapeutic or preventive measures in the treatment of metabolic disease. For identifying PGC/ERR agonists, PGC/ERR cell line (provided by NTP) has been used to screen Tox21 10K library.
# Assay Protocol Summary: The PGC/ERR cells were dispensed at 2,000 cells/5 ul/well in 1536-well white plates using a Multidrop dispenser. After the assay plates were incubated at a 37 C/5% CO2 incubator for 6 hours, 23 nL of compounds dissolved in DMSO, positive and negative controls or DMSO only was transferred to the assay plate by a pin tool. The plates were incubated at 37 C for 18 hours. 4 ul/well of One-Glo reagent was added into the assay plates using a Flying Reagent Dispenser. After 30-minute incubation at room temperature, the luminescence intensity in the plates was measured using a ViewLux plate reader.
# % is scaled to controls: 0 for no effect and ±100 for the full control effect; potency is read from the fitted curve at half-maximal effect.
SMILES,activation,Potency
C=CC(=O)CC,-3.5%,
COC(=O)C(c1ccccc1Cl)N1CCc2sccc2C1 (stereo not given),2.93% [at 42.5 µM],
CC(=O)Nc1ccc(OCCOCCOc2ccc(NC(C)=O)cc2)cc1,3.09% [at 42.5 µM],
CC/C=C\CCCCCCCCCCOC(C)=O,5.56%,
O=C1Nc2ccccc2C1=O,-7.7%,
CC(C)C[P+](C)(CC(C)C)CC(C)C,-9.09%,
COC(=O)/C=C(\C)CCC=C(C)C,1.13%,
CC(C)(C)C(=O)CCc1ccc(Cl)cc1,1.2%,
C=C(C)C(=O)OCCOC1CC2CC1C1C=CCC21 (stereo not given),2.5%,
CC(=O)c1ccc2ccc3ccccc3c2c1,12.1%,
O=C(O)CCCCCCCCCC(=O)O,-2.48%,
CN(C)CCC[C@@]1(c2ccc(F)cc2)OCc2cc(C#N)ccc21,-0.499% [at 42.5 µM],
O=C(O)Cc1c(Cl)ccc(Cl)c1Cl,0.0288%,
COC(=O)N/N=C/c1c[n+]([O-])c2ccccc2[n+]1[O-],0.0052% [at 42.5 µM],
Nc1cc(S(=O)(=O)O)ccc1O,-0.0212%,
CCCCCC(CC)OC(=O)CCCOc1ccc(Cl)cc1Cl (stereo not given),2.66%,
C=COCCCCO,-8.08%,
CCCCCCCC(=O)N(C)C,1.36%,
C[n+]1ccccc1/C=N/O,-0.903% [at 42.5 µM],
C=CC(=O)OCCOCCOCC,7.87%,

SMILES,activation,Potency
Cc1ccc(O)c([N+](=O)[O-])c1,-1.36%,
C=CCn1cc[n+](C)c1,-0.27%,
CC(C)(C)c1ccc(N)cc1,2.38%,
CC(=O)c1c(C)cc(C(C)(C)C)cc1C,-1.8%,
C=CCCCCCCCCCCCCCC,-5.23% [at 19 µM],
O=c1[nH]c(=O)c2cn[nH]c2[nH]1,10.3%,
O=S(=O)(O)c1cc(I)c(O)c2ncccc12,0.306% [at 42.5 µM],
CN1C(CCl)Nc2cc(Cl)c(S(N)(=O)=O)cc2S1(=O)=O (stereo not given),2.17% [at 42.5 µM],
CCCCCCCCCCCC(C)=O,-1.02%,
O=C(O)CCC(=O)Nc1ccc(S(=O)(=O)Nc2nccs2)cc1,-3.35% [at 42.5 µM],
C/C=C(\C)C(=O)OC/C=C(\C)CCC=C(C)C,5.5%,
N=C(N)S(=O)O,-1.32%,
CCCCOCCCC,2.02%,
CC1(C)CC(N)CC(C)(C)N1,10.3%,
CC(C)c1cc(C(C)C)cc(C(C)C)c1,0.695%,
Cc1nnc(C(=O)NC(C)(C)c2nc(C(=O)NCc3ccc(F)cc3)c(O)c(=O)n2C)o1,-2.75% [at 42.5 µM],
CC[C@@]1(c2ccccc2)NC(=O)N(C)C1=O,-3.22% [at 42.5 µM],
COc1ccc2cc(CCC(C)=O)ccc2c1,,13.3 µM (active)
Cc1ccccc1OCC(=O)O,-10.9%,
CCO[Si](CC(C)C)(OCC)OCC,-1.93%,
